# Assay results published in PubChem BioAssay.
# Active and inactive are the calls of the source. Unless noted, how the calls were made is not given here.
# Experiments:
# [1] = test system: Wnt5a (protein binding on small-molecule microarray); experiment: Wnt5a binders on small-molecule microarray, primary screen, biophysical, 635/667 nm fluorescence (AID 1142); conditions: 635 nm fluorescence, higher = more signal;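 further: fluorescence read at 667 nm with signal to noise per printed feature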
# [2] = cell viability in Huh7 cells, primary screen, cytotoxicity control for HCV replication inhibitor project, CellTiter-Glo luminescence, basal, 48 h (AID 1143); conditions: Huh7 HCV replicon, higher = more signal, called active from +8 up or from −8 down;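 further: Huh7 hepatoma cells carrying a hepatitis C replication reporter with no stimulus; test concentration not given here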
# [3] = P. aeruginosa biofilm formation inhibitors, primary screen, PAO1 strain, BacTiter-Glo luminescence, LB-PBS (AID 1144); conditions: 12 h, higher = more signal
# [4] = CREB reporter modulators without forskolin, primary screen, cell-based, PC12, CRE-LacZ reporter, unstimulated (AID 1145); conditions: no forskolin, luminescence, 4.5 h, higher = more signal, called active from +8 up or from −8 down
# [5] = CREB reporter modulators under forskolin, primary screen, cell-based, PC12, CRE-LacZ reporter, forskolin-stimulated (AID 1146); conditions: luminescence, 4.5 h, higher = more signal, called active from +8 up or from −8 down;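 further: PC12 cells with 6xCRE LacZ reporter stimulated by forskolin 10 µM; beta-galactosidase reporter signal reflecting CREB driven transcription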
# [6] = target: Streptavidin (Streptomyces avidinii) (UniProt P22629); experiment: streptavidin binders on small-molecule microarray, primary screen, artefact control for SMM compound annotation, biophysical, 635/667 nm fluorescence (AID 1147); conditions: streptavidin binding, higher = more signal;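 further: signal reflects streptavidin binding to arrayed compounds as a control protein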
# Streptavidin (Streptomyces avidinii), sequence (P22629 whole entry, looked up): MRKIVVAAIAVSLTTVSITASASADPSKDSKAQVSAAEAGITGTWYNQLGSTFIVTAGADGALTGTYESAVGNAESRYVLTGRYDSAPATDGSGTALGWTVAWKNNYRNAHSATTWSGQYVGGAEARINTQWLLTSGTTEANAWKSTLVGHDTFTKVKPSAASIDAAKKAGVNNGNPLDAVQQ
# [7] = small-molecule binders of probe aInhba, primary screen, biochemical, small-molecule microarray, 635/667 nm fluorescence (AID 1148); conditions: higher = more signal;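 further: score merges 667nm spot fluorescence with signal-to-noise for antibody binding to printed compounds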
# Torsin-1A (Homo sapiens) [8] = target: Torsin-1A (Homo sapiens) (UniProt O14656); experiment: torsin A binders from cell lysate, primary screen, small-molecule microarray, wild-type, 635/667 nm (AID 1149); conditions: COS7 hTOR1A-WT lysate, 635 nm fluorescence, higher = more signal
# Torsin-1A (Homo sapiens), sequence (O14656 whole entry, looked up): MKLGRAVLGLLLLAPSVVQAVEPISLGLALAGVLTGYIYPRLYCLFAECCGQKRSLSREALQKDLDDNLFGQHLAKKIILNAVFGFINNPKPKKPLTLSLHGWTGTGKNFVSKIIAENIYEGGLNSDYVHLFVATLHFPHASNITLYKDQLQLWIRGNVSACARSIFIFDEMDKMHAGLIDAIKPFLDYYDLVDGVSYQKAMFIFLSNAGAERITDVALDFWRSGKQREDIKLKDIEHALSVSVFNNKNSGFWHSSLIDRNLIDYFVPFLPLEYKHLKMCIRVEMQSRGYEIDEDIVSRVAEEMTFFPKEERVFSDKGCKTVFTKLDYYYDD
# Torsin-1A (Homo sapiens) [9] = target: Torsin-1A (Homo sapiens) (UniProt O14656); experiment: small-molecule binders of mutant TOR1A in lysate, primary screen, cell lysate, small-molecule microarray, COS7 lysate, 635/667 nm fluorescence (AID 1150); conditions: COS7 hTOR1A mutant lysate, 635 nm fluorescence, higher = more signal;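 further: score pools 667 nm emission and signal to noise measuring lysate protein binding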
# [10] = test system: Sonic hedgehog protein (Shh); experiment: small-molecule binders of Shh protein, primary screen, biochemical, small-molecule microarray, 635/667 nm fluorescence (AID 1151); conditions: small-molecule microarray binding, 635 nm fluorescence; higher = more signal;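 further: Shh protein binding to compounds spotted on small-molecule microarray slides; score combines spot fluorescence intensity with signal-to-noise across triplicate slides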
smiles,measurement,setting,value
[N-]=[N+]=NCc1ccccc1C[C@]1(C(=O)NCCN2CCOCC2)N=C(c2ccc(OCCCO)cc2)O[C@H]1c1ccccc1N=[N+]=[N-],composite z-score,[1],0.152
same,z-score,[2],-3.01 (inactive)
same,z-score,[3],-0.446 (inactive)
same,z-score,[4],1.65 (inactive)
same,z-score,[5],-0.891 (inactive)
same,composite z-score,[6],1.05
same,composite z-score,[7],0.279
same,composite z-score,Torsin-1A (Homo sapiens) [8],0.304
same,composite z-score,Torsin-1A (Homo sapiens) [9],0.283
same,composite z-score,[10],-0.0478
CCCCCN1CC=CC23O[C@@H]4/C=C\CCC(C)OC(=O)C4[C@H]2C(=O)N(CCCCCO)[C@@H]3C1=O (stereo not given in full),composite z-score,[1],-1.01
same,z-score,[2],0.292 (inactive)
same,z-score,[3],-1.35 (inactive)
same,z-score,[4],-0.492 (inactive)
same,z-score,[5],0.069 (inactive)
same,composite z-score,[6],-1.33
same,composite z-score,[7],-0.182
same,composite z-score,Torsin-1A (Homo sapiens) [8],-0.798
same,composite z-score,Torsin-1A (Homo sapiens) [9],0.815
same,composite z-score,[10],-0.0084
[N-]=[N+]=NCc1ccccc1C[C@@]1(C(=O)N2CCOCC2)N=C(c2ccc(OCCCO)cc2)O[C@@H]1c1ccccc1CN=[N+]=[N-],composite z-score,[1],1.44
same,z-score,[2],-3.44 (inactive)
same,z-score,[3],-1.02 (inactive)
same,z-score,[4],1.7 (inactive)
same,z-score,[5],-0.0755 (inactive)
same,composite z-score,[6],1.56
same,composite z-score,[7],0.985
same,composite z-score,Torsin-1A (Homo sapiens) [8],0.375
same,composite z-score,Torsin-1A (Homo sapiens) [9],0.193
same,composite z-score,[10],0.704
COc1ccc(C#Cc2ccc3c(c2)[C@]2(C(=O)N3)[C@H](C(=O)NC[C@H](O)c3ccccc3)[C@H]3C(=O)O[C@H](c4ccccc4)[C@H](c4ccccc4)N3[C@@H]2c2ccc(OCCO)cc2)cc1,composite z-score,[1],0.628
same,z-score,[2],-2.89 (inactive)
same,z-score,[3],-0.563 (inactive)
same,z-score,[4],0.478 (inactive)
same,z-score,[5],-0.447 (inactive)
same,composite z-score,[6],0.59
same,composite z-score,[7],-0.0173
same,composite z-score,Torsin-1A (Homo sapiens) [8],0.369
same,composite z-score,Torsin-1A (Homo sapiens) [9],0.869
same,composite z-score,[10],1.96
Cc1ccc([C@H]2[C@H](C(=O)O)[C@H](Sc3ccccc3)[C@@H](C(C)C)N2S(=O)(=O)c2ccc(C)cc2)cc1,composite z-score,[1],0.378
same,z-score,[2],-2.04 (inactive)
same,z-score,[3],0.766 (inactive)
same,z-score,[4],-0.676 (inactive)
same,z-score,[5],-0.728 (inactive)
same,composite z-score,[6],0.93
same,composite z-score,[7],-0.231
same,composite z-score,Torsin-1A (Homo sapiens) [8],0.495
same,composite z-score,Torsin-1A (Homo sapiens) [9],0.612
same,composite z-score,[10],-0.861
C=C(C(=O)CC[C@H](OC(C)=O)c1ccc(OCCO)cc1)C(C)C,composite z-score,[1],0.35
same,z-score,[2],-8.04 (active)
same,z-score,[3],-0.28 (inactive)
same,z-score,[4],1.63 (inactive)
same,z-score,[5],0.655 (inactive)
same,composite z-score,[6],0.934
same,composite z-score,[7],-0.125
same,composite z-score,Torsin-1A (Homo sapiens) [8],0.612
same,composite z-score,Torsin-1A (Homo sapiens) [9],0.909
same,composite z-score,[10],2.13
CCC[C@@H]1C=C(C(=O)O)[C@H](c2ccc(C)cc2)N1S(=O)(=O)c1ccc(C)cc1,composite z-score,[1],0.0266
same,z-score,[2],0.224 (inactive)
same,z-score,[3],-0.0655 (inactive)
same,z-score,[4],-0.527 (inactive)
same,z-score,[5],0.348 (inactive)
same,composite z-score,[6],0.981
same,composite z-score,[7],-0.0087
same,composite z-score,Torsin-1A (Homo sapiens) [8],0.837
same,composite z-score,Torsin-1A (Homo sapiens) [9],1.38
same,composite z-score,[10],-0.65
CN1C=C(C(=O)OCCS(C)(=O)=O)C(C(=O)OCCS(C)(=O)=O)=CC(CCCO)=CC1C1CC1 (stereo not given),composite z-score,[1],-0.102
same,z-score,[2],-0.134 (inactive)
same,z-score,[3],-0.483 (inactive)
same,z-score,[4],-0.844 (inactive)
same,z-score,[5],-0.657 (inactive)
same,composite z-score,[6],0.207
same,composite z-score,[7],-0.128
same,composite z-score,Torsin-1A (Homo sapiens) [8],-0.0089
same,composite z-score,Torsin-1A (Homo sapiens) [9],0.344
same,composite z-score,[10],0.501
CCOC(=O)C[C@H]1[C@H](OC(=O)c2ccc(-c3ccccc3)cc2)[C@@H](NC(=O)c2ccc(-c3ccccc3)cc2)c2cc(OCCCO)ccc2N1C(=O)Cc1ccc(OC)cc1,composite z-score,[1],0.0386
same,z-score,[2],-0.477 (inactive)
same,z-score,[3],-0.402 (inactive)
same,z-score,[4],-0.448 (inactive)
same,z-score,[5],-0.494 (inactive)
same,composite z-score,[6],0.745
same,composite z-score,[7],0.0301
same,composite z-score,Torsin-1A (Homo sapiens) [8],-0.205
same,composite z-score,Torsin-1A (Homo sapiens) [9],0.119
same,composite z-score,[10],-0.195
O=C(CS)NCCCCCCNC(=O)[C@@H]1C[C@@H]2C(=O)N3CCC[C@H]3C(=O)N2[C@@H]1c1ccc(O)cc1,composite z-score,[1],0.133
same,z-score,[2],0.589 (inactive)
same,z-score,[3],0.178 (inactive)
same,z-score,[4],-0.39 (inactive)
same,z-score,[5],-0.972 (inactive)
same,composite z-score,[6],-0.974
same,composite z-score,[7],-0.129
same,composite z-score,Torsin-1A (Homo sapiens) [8],0.971
same,composite z-score,Torsin-1A (Homo sapiens) [9],1.1
same,composite z-score,[10],0.881
Cc1ccccc1C(O)C1C=CC2C(=O)N(C)C(=O)C2N1N1CCCCC1 (stereo not given),composite z-score,[1],0.343
same,z-score,[2],0.896 (inactive)
same,z-score,[3],0.46 (inactive)
same,z-score,[4],-0.133 (inactive)
same,z-score,[5],-0.0415 (inactive)
same,composite z-score,[6],1.24
same,composite z-score,[7],0.462
same,composite z-score,Torsin-1A (Homo sapiens) [8],0.851
same,composite z-score,Torsin-1A (Homo sapiens) [9],0.696
same,composite z-score,[10],0.0488
CCCCCN1CC=CC23O[C@@H]4/C=C\CCCOC(=O)C4[C@H]2C(=O)N(CCCCCCO)[C@@H]3C1=O (stereo not given in full),composite z-score,[1],-0.686
same,z-score,[2],-1.95 (inactive)
same,z-score,[3],-2.51 (inactive)
same,z-score,[4],-1.44 (inactive)
same,z-score,[5],-0.43 (inactive)
same,composite z-score,[6],-1.21
same,composite z-score,[7],-0.128
same,composite z-score,Torsin-1A (Homo sapiens) [8],0.61
same,composite z-score,Torsin-1A (Homo sapiens) [9],0.474
same,composite z-score,[10],0.124
[N-]=[N+]=Nc1ccccc1[C@H]1OC(c2ccc(OCCCO)cc2)=N[C@@]1(CCS(=O)(=O)c1ccccc1)C(=O)O,composite z-score,[1],0.296
same,z-score,[2],-1.06 (inactive)
same,z-score,[3],0.713 (inactive)
same,z-score,[4],1.29 (inactive)
same,z-score,[5],-0.197 (inactive)
same,composite z-score,[6],0.433
same,composite z-score,[7],0.0516
same,composite z-score,Torsin-1A (Homo sapiens) [8],-0.363
same,composite z-score,Torsin-1A (Homo sapiens) [9],1.13
same,composite z-score,[10],-0.721
CCCNC(=O)[C@@H]1c2ccccc2C(=O)N(Cc2ccccc2)[C@H]1c1ccc(CO)cc1,composite z-score,[1],-0.0869
same,z-score,[2],-1.98 (inactive)
same,z-score,[3],-0.112 (inactive)
same,z-score,[4],-0.179 (inactive)
same,z-score,[5],0.0988 (inactive)
same,composite z-score,[6],0.624
same,composite z-score,[7],-0.0405
same,composite z-score,Torsin-1A (Homo sapiens) [8],-0.468
same,composite z-score,Torsin-1A (Homo sapiens) [9],-0.221
same,composite z-score,[10],-0.461
